Screens as filed in PubChem BioAssay.
Rows were chosen to be rich in hits. Some 12% of all compounds tested hit in one or more screens of this group.
JMJD2A Tudor = inhibitors of human JMJD2A Tudor domain. O75164. AlphaScreen JMJD2A-Tudor / H3K4me3 peptide binding. Potency, µM (doses to about 114 µM), without a hit: at the top dose activity change, negative = inhibition, actives largely listed as inhibitors. 390,000 compounds, 4.4% hits; note: % is set by controls: 0 for no effect and ±100 for the full control effect; nearly all actives have a fitted effect of over 50% in size
Target sequence (O75164 whole entry, looked up, the tested form may be a part): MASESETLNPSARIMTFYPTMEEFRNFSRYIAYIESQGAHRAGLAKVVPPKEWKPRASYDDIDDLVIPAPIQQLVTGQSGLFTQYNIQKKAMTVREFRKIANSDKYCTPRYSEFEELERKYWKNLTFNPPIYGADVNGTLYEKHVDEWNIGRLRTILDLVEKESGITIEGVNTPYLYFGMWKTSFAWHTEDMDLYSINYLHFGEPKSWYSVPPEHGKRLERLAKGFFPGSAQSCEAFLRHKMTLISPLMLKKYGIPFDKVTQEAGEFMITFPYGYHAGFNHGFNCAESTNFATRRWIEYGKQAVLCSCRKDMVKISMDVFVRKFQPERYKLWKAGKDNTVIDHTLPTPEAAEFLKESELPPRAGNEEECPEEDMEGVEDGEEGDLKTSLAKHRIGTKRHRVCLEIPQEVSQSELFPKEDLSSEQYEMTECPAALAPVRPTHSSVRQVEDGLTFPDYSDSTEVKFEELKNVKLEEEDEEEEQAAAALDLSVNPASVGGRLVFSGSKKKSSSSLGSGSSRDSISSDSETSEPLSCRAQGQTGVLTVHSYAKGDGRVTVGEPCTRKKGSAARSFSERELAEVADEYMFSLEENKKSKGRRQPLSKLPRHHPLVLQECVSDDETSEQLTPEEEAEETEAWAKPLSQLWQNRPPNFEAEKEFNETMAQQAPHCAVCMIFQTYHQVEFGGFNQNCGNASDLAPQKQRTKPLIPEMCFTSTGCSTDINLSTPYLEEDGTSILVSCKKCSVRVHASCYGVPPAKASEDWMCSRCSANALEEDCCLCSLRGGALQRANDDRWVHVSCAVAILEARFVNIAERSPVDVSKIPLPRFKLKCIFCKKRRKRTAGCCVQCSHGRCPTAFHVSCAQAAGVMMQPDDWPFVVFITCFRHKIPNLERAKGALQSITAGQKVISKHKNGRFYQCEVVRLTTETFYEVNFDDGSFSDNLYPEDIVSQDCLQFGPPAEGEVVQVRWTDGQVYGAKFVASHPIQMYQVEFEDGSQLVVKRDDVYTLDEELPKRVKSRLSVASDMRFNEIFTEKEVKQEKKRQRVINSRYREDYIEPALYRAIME
G9a block = G9a (human) methyltransferase inhibition | Q96KQ7 | G9a H3K9 monomethylation, AlphaScreen, 2 h | Potency, µM (titrated, usually from 102 µM), for the others: at the top dose activity, negative = inhibition, usual class: inhibitors | 350,000 compounds, 8.8% hits; note: % is set by controls: 0 for no effect and ±100 for the full control effect; nearly all actives have a fitted effect of over 75% in size
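G9a (20 nM) was preincubated 15 min with compound, then reacted 2 h at room temperature with 500 nM biotin-H3K9 peptide and 20 µM SAM. Monomethyl-H3K9 detected by AlphaScreen using anti-H3K9me1 antibody.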
Sfp inh = inhibitors of Bacillus subtilis Sfp phosphopantetheinyl transferase; Q9F4F7; Biochemical Sfp PPTase activity, qHTS; Potency, µM, inactives show largest response in the series, negative = inhibition, most hits filed as inhibitors; 310,000 compounds, 3.5% hits; AID 1490;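 note: the enzyme is Sfp with the accession as filed and its product quenches rhodamine fluorescence; 0% = enzyme reaction without inhibitor and -100% = no enzyme wells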
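Step 1, compound plus 15 nM Sfp-PPTase, 15 min, room temperature. Step 2, add rhodamine-CoA (5 uM) and BHQ-2-YbbR (12.5 uM). Step 3, read 525/598 nm fluorescence at 0 and 30 min.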
BAZ2B block = BAZ2B (human) inhibition; 360,000 compounds, 4.4% hits; AlphaScreen BAZ2B-H3K14Ac peptide displacement; Q9UIF8; Potency, µM (doses to about 114 µM), for the others: top-dose activity change, negative = inhibition, actives largely listed as inhibitors; note: % is set by controls: 0 for no effect and ±100 for the full control effect; nearly all actives have a fitted effect of over 60% in size
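In this displacement format the biotinylated H3(5-23) peptide acetylated at Lys14 serves as ligand at 50 nM, with BAZ2B at 50 nM in PBS pH 7.4 containing 0.01% Tween-20. Donor and acceptor beads are 10 ug/mL final.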
HP1b chromo inh = inhibitors of HP1-beta chromodomain binding to methylated histone tails; P83916; AlphaScreen HP1-beta / biotin-H3K9me3 peptide binding; Potency, µM (series often up to 114 µM), for inactives: at the highest dose activity change, negative = inhibition, actives largely listed as inhibitors; 390,000 compounds, 0.56% hits; AID 540317; note: nearly all actives have a fitted effect of over 70% in size
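HP1-beta protein (50 nM final) preincubated 30 min at room temperature with biotinylated H3(1-18)K9me3 peptide (50 nM) in PBS pH 7.4, 0.01% Tween-20, then compound added for 30 min. AlphaScreen streptavidin donor/nickel chelate acceptor beads (10 ug/mL final), 30 min dark, luminescence read.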
L3MBTL1 inh = blocks human L3MBTL1 | Q9Y468 | AlphaScreen L3MBTL1–H3K9me1 peptide binding | Potency, µM (doses to about 57.1 µM), for the others: at the highest dose activity, negative = inhibition, usual class: inhibitors | 230,000 compounds, 0.66% hits | AID 485360; note: % is set by controls: 0 for no effect and ±100 for the full control effect; nearly all actives have a fitted effect of over 60% in size
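Read-out is AlphaScreen signal from streptavidin donor and nickel chelate acceptor beads (10 ug/mL final each) bridging L3MBTL1 (50 nM) and biotinylated K9-monomethylated H3(1-15) peptide (75 nM), after 30 min compound exposure at room temperature.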
* = called active by the depositor; ? = inconclusive; · = no result shown; [ ] = dose if it differs, or a comment. Calls come from the whole dose curve; as a rule, active = well fitted curve in the direction sought with a large enough effect; inconclusive = small, poorly fitted or top-dose-only effect, or another doubt; inactive = no such curve, though single readings can be large; an effect the other way counts as inactive or inconclusive. Potency is the fitted concentration of half-maximal effect.

SMILES	JMJD2A Tudor	G9a block	Sfp inh	BAZ2B block	HP1b chromo inh	L3MBTL1 inh
COc1ccc(NC(=O)c2cccc(S(=O)(=O)N3CCCCCC3)c2)cc1	-3%	47%	12%	9%	20%	·
Cc1ccc(S(=O)(=O)NCCSc2nnc(N)s2)cc1	-7%	13µM*	-26%	9%	41%	-4%[11.4 µM]
Nc1ccc(-c2cc(N)n(-c3ccccc3)n2)cc1	?	-132%	-20%	?	2%	-15%
COc1ccc(-c2[nH]c(-c3ccc(Cl)cc3)nc2SCC(=O)Nc2nccs2)cc1	-24%	?	-5%	-27%	21%	-8%
Cc1c(C)n(C)c2ccc(C(=O)N3CCN(c4ccccc4)CC3)cc12	35µM*	45µM*	-9%	40µM*	?	·
CCOc1cccc(/C=N/NC(=O)c2cccnc2)c1O	89µM*	32%	20%	32µM*	58%	-25%
NC(=O)c1cc([N+](=O)[O-])c(Cl)cc1NCc1ccccn1	56µM*	11%[2.33 µM]	·	79µM*	10%	-3%
C#CCOCCOCCOCCNc1nc(N2CCN(C(=O)CCCCCCCCCCNC(=O)[C@H]([C@@H](C)CC)n3cc(CCCCN=C(N)N)nn3)CC2)nc(N2CCN(C(=O)CCCCCCCCCCNC(=O)[C@H](CCCCN)n3cc(C[C@@H](C)CC)nn3)CC2)n1	·	16%[2.33 µM]	·	50µM*	·	-13%
Cc1cc(NC2CCCCC2)nc(-n2nc(C)cc2C)n1	·	38%[59 µM]	·	·	·	·
CCOC(=O)N1CCC2(CC1)C(C#N)=C(N)Oc1c2c(C)nn1-c1cccc(Cl)c1	?	?	3%	50µM*	-11%	-1%
CCOc1ccccc1/C=N/NC(=O)c1cccc(S(=O)(=O)N(CC)CC)c1	-10%	2%	17%	-16%	19%	-1%
CC(C)c1cc(CN2C(C)COCC2C)cc(C(C)C)c1O (stereo not given)	-26%	·	·	·	9%	·
CCOc1ccc(/C=N/Nc2nc(=O)[nH]nc2C)cc1OC	?	-34%	25µM*	-2%	29%	·
N#CC1=C(N)Nc2nc3ccccc3n2C1c1ccc(Cl)cc1 (stereo not given)	-15%	0.63µM*	3%	0%	23%	0%
COC(=O)/C=C/c1cccc([C@H]2[C@@H]3C=CC[C@@H](C)[C@@H]3C(=O)N2Cc2ccccc2)c1	-7%	?	-12%	·	36%	-4%
S=c1[nH]nc(C2CCCCC2)n1/N=C/c1ccccc1Br	18µM*	7.1µM*	-6%	-39%	?	·
Cc1ccc(/C=N/NC(=O)c2cccs2)cc1[N+](=O)[O-]	-19%	20%	15%	-22%[57.1 µM]	9%	-3%
CCN(CC(=O)Nc1ccc(NC(C)=O)cc1)C(=O)Cc1ccc(S(=O)(=O)N2CCOCC2)s1	-2%	?	·	3%	23%	2%
COC(=O)c1ccc(NCc2c(O)ccc(O)c2Br)cc1Cl	3.5µM*	·	·	·	10µM*	·
O=c1ccc2cc(S(=O)(=O)N3CCOCC3)ccc2o1	0%	4%[59 µM]	16%	-12%	12%	-3%
Cc1cccc2cc(C(c3nnnn3Cc3ccc4c(c3)OCO4)N3CCCC3)c(=O)[nH]c12 (stereo not given)	-4%	18µM*	56µM*	-9%	27%	-7%
C#CCOCCOCCOCCNc1nc(N2CCN(C(=O)[C@H](CCCCN)n3cc([C@@H](N)CO)nn3)CC2)nc(N2CCN(C(=O)[C@H](Cc3cc4ccccc4[nH]3)n3cc([C@@H](N)CC(C)C)nn3)CC2)n1	·	-23%[12.7 µM]	-9%	45µM*	·	-11%
CCN(CC)C(=O)CN1C(=O)COc2ccc(S(=O)(=O)N3CCOCC3)cc21	6%	5%[59 µM]	·	-6%	30%	·
COc1ccc(C)cc1NC(=O)CSc1ccc(-c2ccco2)nn1	?	40µM*	18µM*	?	-22%	·
O=C(Oc1cc(-c2ccccc2)no1)c1ccc(Cl)cc1	-28%[11.4 µM]	79µM*	-5%	?	23%	·
SMILES	JMJD2A Tudor	G9a block	Sfp inh	BAZ2B block	HP1b chromo inh	L3MBTL1 inh
O=C(Nc1cc(Cl)cc(Cl)c1)c1cc(S(=O)(=O)N2CCC3(CC2)OCCO3)ccc1F	-6%	3%[59 µM]	·	-1%	29%	·
CCc1nc(N)nc(N)c1-c1ccc(N(C)Cc2ccccc2)c([N+](=O)[O-])c1	45µM*	·	·	·	-37%	·
COC(=O)c1cc(O)c(O)c(O)c1	20µM*	40µM*	?	79µM*	?	?
O=C(NC(=S)N1CCN(C/C=C/c2ccccc2)CC1)c1ccco1	-20%	45µM*	14%	-34%	10%	-5%
Cc1cc(NC(=O)CSc2ccc3nnc(-c4ccc(F)cc4)n3n2)no1	-9%	79µM*	20%	-21%	-2%	-1%
COc1cc(OC)c(Nc2nc3ccccc3nc2-n2nc(C)cc2C)cc1Cl	-5%	16%[59 µM]	·	14%	79%	·
O=C(NCc1ccccc1Cl)C1CCCN(C(=O)c2cnn(-c3ccc(F)cc3)c2-n2cccc2)C1 (stereo not given)	-18%	-32%[59 µM]	·	?	16%	·
CCN(CC)CC(=O)NN(Cc1ccccc1)c1ccccc1	18µM*	28µM*	-27%	79µM*	?	6%
O=C(COC(=O)CCNS(=O)(=O)c1ccccc1)NC(=O)c1ccccc1	-12%	-10%[2.33 µM]	·	15%	16%	5%
CCOc1ccc(CN(CC)C(=O)c2ccc3c(c2)[nH]c(=O)c(=O)n3CC)cc1OC	-2%	1%	13%	-1%	-9%	·
CC(=O)NCC(=O)OC(C)C(=O)Nc1ccc(C(C)=O)cc1 (stereo not given)	-20%[57.1 µM]	20%[59 µM]	28%	-3%	57%	-2%
Clc1ccc(Cl)c(-c2nc(-c3ccncc3)no2)c1	-7%	27%	7%	-2%	26%	-21%
O=c1[nH]c(=O)n(-c2ccccc2)c2c1C(C(F)(F)F)(C(F)(F)F)N=C(C1CCCCC1)N2	89µM*	23%[59 µM]	17%	-2%	4%	1%
CCOC1=C/C(=C/c2c(N)n3nc(CC(=O)N4CCCC4)sc3nc2=O)C=CC1=O	-25%	79µM*	4%	-21%[57.1 µM]	12%	·
COc1ccc(CC(=O)NC(C)c2nnc(SCC(=O)Nc3ccccc3)n2C)cc1 (stereo not given)	-4%	-5%	-4%	-24%	35%	-5%
CCOC(=O)c1csc(N)c1-c1ccc([N+](=O)[O-])cc1	?	11µM*	50µM*	?	-28%	·
Cc1ccc(N=Nc2c(N)nn(-c3ccccc3)c2N)cc1	35µM*	-50%[59 µM]	-12%	50µM*	?	-15%
O=C(O)CCC(=O)NNC(=O)c1ccc(Br)cc1	-11%	6%[59 µM]	16%	3%	24%	14%
CC(C)C(=O)N1CCN(c2nc(-c3ccc(Cl)cc3)cs2)CC1	-18%	?	12%	-22%	14%	8%
